The results in this text go back to PubChem BioAssay AID1531 (NMMLSC, 2009).

SMILES strings stand for the structures. Among all 290,000 compounds or so, about 3,300 (1.1%) were called active. No stated cut-off is given here; in the data, active means binding response below about 67% or above about 130%; inconclusive means no clear call, values can overlap the other calls; inactive means in between. This excerpt belongs to a sample that is enriched for actives.

This assay has as its target Mitogen-activated protein kinase kinase kinase 2 (Homo sapiens) (UniProt Q9Y2U5). As to the kind of experiment: modulators of MEK5 binding to wildtype MEKK2, primary screen, biochemical, multiplex bead flow cytometry, Alexa488-MEK5 (AID 1531). Particulars: Alexa488-MEK5 binding to MEKK2 WT, at 10 µM, actives lie on both sides. In general terms: Flow cytometry measures light scatter and fluorescence of single cells or particles in a stream.
For the molecule `Cc1ccc2c(c1)C1CN(C)CCC1N2C(=S)Nc1ccc(OC(F)F)cc1` (configuration not stated), the binding response (% of control) was 118% (inactive).
The result for `COc1ccc(Oc2cn[nH]c2-c2ccc(OC)cc2O)cc1` reads 98% (inactive).
The result for `COCCCN1C(=O)c2ccc(C(=O)OCC(=O)NCc3ccccc3OC)cc2C1=O` reads 101% (inactive).
The result for `CC(=O)Nc1ccc(S(=O)(=O)Nc2nccc(/C=C/c3ccccc3F)n2)cc1` reads -6% (active); that for `CN1CCN(c2ccccc2NC(=O)COc2ccc(C3CCCCC3)cc2)CC1`, 145% (active).
Turning to `CC(=O)N1c2ccc(S(=O)(=O)N3CCCC(C(=O)Nc4cccc(F)c4)C3)cc2CC1C` (configuration not stated), the binding response (% of control) is 106% (inactive).
As for `CCOC(=O)c1ccc(N2C(=O)CC(N3CCN(C(=O)c4ccccc4)CC3)C2=O)cc1` (configuration not stated), the binding response (% of control) was 96% (inactive).
The result for `O=C1N[C@@H](Cc2ccccc2)C(=O)N2[C@@H]3N(S(=O)(=O)c4ccc(F)cc4)c4ccccc4[C@]3(Br)C[C@@H]12` reads 98% (inactive); that for `CC(C)(c1ccccc1)c1ccc(OCCN)cc1`, 117% (inactive); that for `Cc1ccc(C(C)C)cc1OCC(=O)Nc1ccccc1N1CCCC1`, 100% (inactive).
The result for `COC(C[C@@H](O)C[C@H](O)[C@H](C)OCc1ccccc1)OC` reads 92% (inactive); that for `O=C(NCc1ccccc1Cl)C1CCN(c2ncnc3c2nc2n3CCCCC2)CC1`, 102% (inactive); that for `C#CCOCCOCCOCCNc1nc(N2CCN(C(=O)[C@H](CCCCN)n3cc([C@@H](N)C(C)CC)nn3)CC2)nc(N2CCN(C(=O)[C@H](Cc3ccc(O)cc3)n3cc([C@@H](N)C(C)CC)nn3)CC2)n1` (some centres not stated), 211% (active).
With `O=C(NCCCN1CCCC1=O)C(=O)NCC1OCCN1S(=O)(=O)c1ccc(Br)cc1` (configuration not stated), the binding response (% of control) was 103% (inactive).
The result for `COCCN1C=C2C(=O)C(C)(OC(=O)C3CCCC3)C(=O)C=C2C=C1c1ccsc1` (configuration not stated) reads 164% (active).
The result for `CCOc1ccccc1NC(=O)NC1CCCCCCC1` reads 98% (inactive).
The result for `O=C(NCC1CC1)c1onc(CSc2ccccc2)c1C(=O)NCC1CC1` reads 95% (inactive); that for `CCOc1cc(C2C(C(=O)c3ccco3)=C(O)C(=O)N2Cc2ccccc2)ccc1O` (configuration not stated), 93% (inactive).
As to `COc1ccc(NC(=O)CCC(=O)Nc2cc(OC)c(NC(=O)c3ccco3)cc2OC)c(OC)c1`, the binding response (% of control) is 96% (inactive).
`CCC1CCCCN1CCCNC(=O)C1CCC(Cn2c(=O)[nH]c3ccccc3c2=O)CC1` (configuration not stated): the binding response (% of control) was 110% (inactive).
The result for `CCOC(=O)c1c(-c2ccccc2)oc2cc(Br)c(O)c(C=O)c12` reads 94% (inactive); that for `CC1CCC(NC(=O)c2ccc(N3CCCC3=O)cc2)CC1` (configuration not stated), 105% (inactive); that for `CC(=O)c1cccc(NC(=O)CN2C(=O)c3cccnc3Oc3ccc(Cl)cc32)c1`, 68% [inhibitor] (active).
The result for `COc1ccc(NC(=O)CN2C(=O)COc3ccc(S(=O)(=O)N4CCOCC4)cc32)cc1` reads 97% (inactive).
The result for `Cc1cc(NC(=O)COc2ccc(Cl)cc2Cl)n(CCC#N)n1` reads 88% (inactive).
Consider `COc1ccc(OC)c(S(=O)(=O)N2CCCC(C(=O)NCCc3ccccc3)C2)c1` (configuration not stated), for which the binding response (% of control) is 100% (inactive).
The result for `COc1cc(-c2nc(-c3ccncc3)no2)cc(OC)c1OC` reads -3% [inhibitor] (active).
